Assay outcomes as filed in PubChem BioAssay.
BCR signal inh – inhibitors of chronic active B-cell receptor signaling | AID 493014 | Potency, µM (top dose mostly 46.1 µM), for the others: top-dose activity change, negative = inhibition, most hits filed as inhibitors | ABC-DLBCL IkBa-CBG/CBR reporter, luminescence ratio, 4 h | actives 0.05% (n = 340,000); active = well fitted inhibition curve with a large enough effect in the signal ratio, with a control signal flat, not every such curve was filed as active; inconclusive = small, poorly fitted or top-dose-only effect, or effect the other way, or a change in a side signal; the % refers to the signal ratio;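 note: potency is the fitted concentration of half-maximal effect; plate controls were basal doxycycline-induced cells for no effect and cells given 10 µM MG132 for full effect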
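Concentration-response series (up to 46 uM) were applied to TMD8 dual-reporter cells for 4 h at 37C with doxycycline. Green/red ratio, after filter-overlap correction, defined %Activity; red signal alone was normalised to basal cells and zero luminescence.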
SW480 rerep – induces DNA re-replication in SW480 colon adenocarcinoma cells | SW480 DNA re-replication, Hoechst DNA content imaging, 48 h | Potency, µM (doses to about 46.1 µM), for the others: at the highest dose re-replication activation, usual class: activators | actives 1.8% (n = 340,000); note: potency is the fitted concentration of half-maximal effect; % of control where 0% means no effect; nearly all actives have a fitted effect of over 55% in size
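Hoechst fluorescence of nuclei (405 nm excitation, 500-530 nm emission) measured by plate-scanning imager after 48 hr compound exposure at 37 C; re-replication scored as increased number of nuclei with elevated intensity.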
TDP1 cell CPT – growth inhibition of DT40 Tdp1-/-;hTDP1 cells with camptothecin (screen for TDP1 inhibitors); chicken DT40 Tdp1-/-;hTDP1 cells + 20 nM CPT, ATP luminescence, 48 h; Potency, µM (titrated, usually from 46.2 µM), inactives show top-dose activity change, negative = growth inhibition, most hits filed as inhibitors; actives 12% (n = 420,000); AID 686979; note: potency is the fitted concentration of half-maximal effect; % is set by controls: 0 for no effect and ±100 for the full control effect; nearly all actives have a fitted effect of over 55% in size
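Chicken DT40 Tdp1-/- cells stably complemented with human TDP1 were seeded at 400 cells/well in medium containing 20 nM camptothecin, exposed to pin-transferred compounds, and grown at 37 °C for at least 48 hr. Viability was read as ATP luminescence.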
DT40 TDP1 no CPT – qHTS for Inhibitors of human tyrosyl-DNA phosphodiesterase 1 (TDP1): qHTS in cells in absence of CPT. DT40 Tdp1-/- hTDP1 cells, no CPT, ATP luminescence, 48 h. Potency, µM (top dose mostly 46.2 µM), for the others: top-dose activity change, negative = growth inhibition, actives largely listed as inhibitors. actives 15% (n = 420,000); note: potency is the fitted concentration of half-maximal effect; % is set by controls: 0 for no effect and ±100 for the full control effect; nearly all actives have a fitted effect of over 55% in size
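Seeded 400 DT40-hTDP1 cells/well (vehicle DMSO, no 20 nM CPT); pinned compounds; ≥48 hr at 37 °C; CellTiter-Glo luminescence as viability measure.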
IL1B secr inh – inhibitors of inflammasome signaling (IL-1 beta secretion) | THP-1 LPS/ATP IL-1B secretion, AlphaLISA, 16 h; hits give low values | activity change, % at 57.5 µM | actives 4.7% (n = 360,000) | AID 743279; in the data active = activity change below about -50%; inconclusive = mostly about -30% to -49%; note: % is set by controls: 0 for no effect and ±100 for the full control effect
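Secreted IL-1B measured by AlphaLISA bead assay after 16 h compound exposure of THP-1 cells; compounds (final up to 57.5 uM) added 1 h before LPS (250 ng/mL) and ATP (1.25 mM) stimulation; lower signal means less secretion.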
MCF10A rerep – induces DNA re-replication in MCF 10a normal breast cells; MCF 10A DNA re-replication, Hoechst nuclear intensity, 48 h; Potency, µM (series often up to 46.1 µM), for the others: at the top dose activity, positive = re-replication, actives largely listed as activators; actives 2.9% (n = 350,000); AID 624296; note: potency is the fitted concentration of half-maximal effect; % of control where 0% means no effect; nearly all actives have a fitted effect of over 50% in size
Starred values were filed as active, the others as inactive; u = inconclusive; x = not tested or not shown; ! = repeats disagree; [ ] = dose if it differs, or a comment. Only some compounds are listed: those with a hit (about 19% of all), similar ones and a draw of the others. Unless noted, calls come from the whole dose curve; as a rule, active = well fitted curve in the direction sought with a large enough effect; inconclusive = small, poorly fitted or top-dose-only effect, or another doubt; inactive = no such curve, though single readings can be large; an effect the other way counts as inactive or inconclusive.

SMILES	BCR signal inh	SW480 rerep	TDP1 cell CPT	DT40 TDP1 no CPT	IL1B secr inh	MCF10A rerep
CC1(O)CCC2C3CCC4=CC(=O)CCC4=C3C=CC21C (configuration not stated)	x	4%	9.2µM*	15µM*	20	u
Cc1nc2ccccc2c(=O)n1-c1cccc([N+](=O)[O-])c1	0%	0%	5%	-7%	29	-1%
O=C(NCCCN1CC1)Nc1cccc2ccccc12	x	u	1.6µM*	7.3µM*	-11	u
Cc1cc(C)cc(NC(=S)NC2CC3CCC(C2)N3Cc2ccco2)c1 (configuration not stated)	u	-3%	u	16µM*	0	-7%
Cn1c(O)c(C=Nc2ccccc2)c(=O)n(C)c1=O	6%	0%	-6%	-6%	-21	-9%
COC(=O)C1=C(c2cc3ccccc3o2)C[C@@H]2CC[C@H]1N2C(=O)NCCCOC(C)C	x	-2%	u	12µM*	20	5%
CC[C@@H](CO)NC(=O)[C@H]1C=C2c3cccc4[nH]cc(c34)C[C@H]2N(C)C1	x	x	5%	-19%	x	x
O=C1NC(=O)C2(CCCc3ccc(N(CCCl)CCCl)cc32)N1 (configuration not stated)	x	16µM*	0.41µM*	0.18µM*	-6	18µM*
c1cnc(N2CC3(CCNCC3)C2)nc1	x	x	7%	-7%	x	x
COc1cc(O)cc2cc3c(c(O)c12)C(=O)CC(C)(O)O3 (configuration not stated)	u	u	u	u	u	5%
Cc1ccc(NC(=O)CCSc2nnc(Cc3ccccc3)o2)cc1	-1%	u	-7%	-6%	9	0%
CC(C)CCN1CCN(Cc2c(F)cccc2Cl)CC1CCO (configuration not stated)	5%	-3%	-9%	-6%	-2	-4%
CC1=[N+]([O-])C2(N)CCc3nonc3C2(O)C1 (configuration not stated)	4%	-13%	-1%	-4%	3	-1%
O=C(CCCN1CCC2(CC1)C(=O)N(Cc1cccc(F)c1)CN2c1ccccc1)c1ccc(F)cc1	x	x	30µM*	15µM*	x	x
C[C@H](N)Cc1cnc[nH]1	x	x	-2%	-11%	x	x
C[C@]12C=CC(=O)C=C1CC[C@@H]1C2=CC[C@]2(C)[C@@H](C(=O)CN3CCN(c4cc(N5CCCC5)nc(N5CCCC5)n4)CC3)CC[C@@H]12	x	12%	18µM*	13µM*	u	u
CS(=O)(=O)c1ccc(C2=C(CNC(=O)c3ccc([N+](=O)[O-])cc3)[C@H]3CC[C@@H](C2)N3CCOc2ccccc2)cc1	x	x	u	15µM*	-20	x
O=c1c2ccccc2nc(Cc2ccccc2)n1-c1cccc(O)c1	7%	-2%	15µM*	21µM*	-20	27%
O=P(Nc1cccnc1)(Oc1ccccc1Cl)Oc1ccccc1Cl	0%	-6%	-1%	0%	-1	-3%
COCCCn1c(-c2ccc(OC)cc2)cc(C(=O)NC2CCCCCCC2)c1C	u	u	21µM*	15µM*	-53*	u
NC(Cc1ccc(Cl)cc1)c1csc(Nc2ncccn2)n1 (configuration not stated)	x	x	3.7µM*	4.1µM*	u	x
C/C(=N\N1CCN(C)CC1)c1c(O)[nH]c(=O)[nH]c1=O	-3%	-8%	7%	10%	6	-2%
CCC(c1nnnn1-c1ccc(OC)cc1)N1CCC2(CC1)C(=O)NCN2c1ccccc1 (configuration not stated)	x	x	u	10µM*	-24	x
CCOP(=O)(OCC)c1nc(-c2cccc3ccccc23)oc1NCCc1ccc(OC)cc1	-8%	21µM*	u	u	-55*	10µM*
O=C(Nc1ccc(Cl)cc1)N1CC1	x	-7%	8.2µM*	15µM*	-5	0%
SMILES	BCR signal inh	SW480 rerep	TDP1 cell CPT	DT40 TDP1 no CPT	IL1B secr inh	MCF10A rerep
Cc1ccc(-n2c(/C=C/c3ccccc3)nc3ccccc3c2=O)cc1C	u	x	16µM*	23µM*	x	x
Cc1ccc2c(c1)N(N=O)CCC2	3%	-7%	-11%	4%	10	1%
CN1C(=O)c2ccccc2Sc2ccc(NC(=O)c3ccc(C(F)(F)F)cc3)cc21	u	x	4.6µM*	2.9µM*	x	x
CCN(CC)CCO[C@H]1CC[C@@]2(C)C(=CC[C@@H]3[C@@H]2CC[C@]2(C)C(=O)CC[C@@H]32)C1	x	x	24µM*	2.7µM*	x	x
COc1ccc(Nc2ncc(C(=O)N3CCC4(CC3)OCCO4)c3ccccc23)cc1	1%	-6%	u	u	-15	3%
OCCO	0%	-48%	4%	12%	-6	-6%
COc1cc([N+](=O)[O-])c2nc(C)ccc2c1[N+](=O)[O-]	x	15µM*	9.2µM*	10µM*	-3	u
CCOC(=O)c1ccc(CNCc2ccc(Br)cc2)cc1	-8%	-1%	u	u	-3	u
CCOP(=O)(OCC)c1nc(-c2ccc(Br)cc2)oc1N1CCCCC1	1%	-8%	10µM*	8.2µM*	-14	2%
CCc1ccccc1Nc1nn2c(=O)c3ccc(C(=O)Nc4cc(C)cc(C)c4)cc3nc2s1	x	x	8.2µM*	8.2µM*	x	x
Nc1ccc(N)cc1	x	12%	-22%	-17%	x	-10%
CCCc1nc2ccccc2c(=O)n1/N=C/c1c(C)[nH]n(-c2ccc(C)cc2)c1=O	u	u	21µM*	12µM*	44	11%
CC(C)NS(=O)(=O)c1ccc(OCC(=O)N2CCN(Cc3ccc4c(c3)OCO4)CC2)c(Cl)c1	-6%	-2%	16µM*	18µM*	-17	28%
CCOC(=O)c1cc(-c2ccccc2)n(CCCC(=O)Nc2ccc(C)c(C)c2)c1C	11%	x	16µM*	3.7µM*	x	x
O=C(O)c1cccc2nc3ccccc3nc12	3%	8.2µM*	u	u	15	0%
